# Measured potencies and affinities stand elsewhere. A number with no mark means an inactive call.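 How the source made its calls: active means compounds lowering cell ATP signal whose fitted half-effect dose is at most a set limit; inconclusive means flat fit showing moderate signal loss, or unreliable curve fit; inactive means the rest, including signal increases.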
# Experiment: A375 melanoma cell viability loss, dose response, counter-screen for MITF modulator project, CellTiter-Glo luminescence, dry powder, set 9 (AID 651591)
# Conditions: CellTiter-Glo ATP luminescence, 24 h; series mostly up to 35 µM; activity change, negative = cytotoxicity: at the top concentration
row,Compound,"activity change, negative = cytotoxicity [%]"
1,O=C1C(Nc2ccccc2)=C(c2ccccc2)C(=O)c2ccccc21,-6.4
2,O=C1C=C(NS(=O)(=O)c2ccccc2)C(=O)c2ccccc21,-10.1
3,CC(C)N1CCN(C2=C(Nc3ccc(F)cc3F)C(=O)c3ccccc3C2=O)CC1,-13
4,NC1=C(NS(=O)(=O)c2ccc(Br)cc2)C(=O)c2ccccc2C1=O,1.99
5,O=C1C=C(NS(=O)(=O)c2ccc(Br)cc2)C(=O)c2ccccc21,-3.17
6,O=C1C=C(NS(=O)(=O)c2cccs2)C(=O)c2ccccc21,-2.97
7,NC1=C(NS(=O)(=O)c2ccccc2)C(=O)c2ccccc2C1=O,-5.18
8,NC1=C(NS(=O)(=O)c2ccc(Br)s2)C(=O)c2ccccc2C1=O,0.175

# Reference: PubChem BioAssay AID651591 (Broad Institute, 2012)
